# Measurements as given in the supplement of paper PMC8728848.
# The full list was thinned out, with the strongest signals kept by preference.
# Legend:
# Test in all cases: glycan array binding signal (z-score within array); higher = stronger binding
# Details in all cases: glycan notation: IUPAC condensed, linker removed
# [1] = biological target: Neu5Ac(a2-3)Gal(b1-3)GalNAc(b1-4)[Neu5Ac(a2-8)Neu5Ac(a2-3)]Gal(b1-4)Glc
# Procedure, shortened: (§1)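 Glycan array data were curated from 3228 arrays in the Consortium for Functional Glycomics database and kept only where the protein sequence was available. Glycan names were converted to IUPAC-condensed notation, and columns mapping to the same glycan were averaged. The binding signal is a within-array Z-score, averaged across arrays of the same protein sequence at different concentrations or buffers and across linkers. Negative Z-scores can be read as non-binding.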
# [2] = biological target: Neu5Ac(a2-3)Gal(b1-4)GlcNAc(b1-2)[Neu5Ac(a2-3)Gal(b1-4)GlcNAc(b1-4)]Man(a1-3)[GlcNAc(b1-4)][Neu5Ac(a2-3)Gal(b1-4)GlcNAc(b1-4)Man(a1-6)]Man(b1-4)GlcNAc(b1-4)GlcNAc
# Procedure, shortened: as §1
# [3] = biological target: Neu5Ac(a2-3)Gal(b1-4)[Fuc(a1-3)]GlcNAc
# Procedure, shortened: as §1
# [4] = biological target: Neu5Ac(a2-3)Gal(b1-4)[Fuc(a1-3)]GlcNAc6S
# Procedure, shortened: as §1
# [5] = biological target: Neu5Ac(a2-6)Gal(b1-4)GlcNAc(b1-2)Man(a1-3)[Neu5Ac(a2-6)Gal(b1-4)GlcNAc(b1-2)Man(a1-6)]Man(b1-4)GlcNAc(b1-4)[Fuc(a1-6)]GlcNAc
# Procedure, shortened: as §1
# [6] = biological target: Neu5Ac(a2-6)Gal(b1-4)GlcNAc(b1-2)Man(a1-6)[Gal(b1-4)GlcNAc(b1-2)Man(a1-3)]Man(b1-4)GlcNAc(b1-4)GlcNAc
# Procedure, shortened: as §1
# [7] = biological target: Neu5Ac(a2-6)Gal(b1-4)GlcNAc(b1-3)Gal(b1-4)GlcNAc(b1-3)GalNAc
# Procedure, shortened: as §1
# [8] = biological target: Neu5Ac(a2-8)Neu5Ac(a2-3)Gal(b1-3)GalNAc(b1-4)[Neu5Ac(a2-3)]Gal(b1-4)Glc
# Procedure, shortened: as §1
# [9] = biological target: Neu5Ac(a2-8)Neu5Ac(a2-3)[Gal(b1-3)GalNAc(b1-4)]Gal(b1-4)Glc
# Procedure, shortened: as §1
# [10] = biological target: Neu5Ac(b2-6)GalNAc
# Procedure, shortened: as §1
# [11] = biological target: Neu5Ac9Ac(a2-3)Gal(b1-3)GlcNAc
# Procedure, shortened: as §1
# [12] = biological target: Neu5Gc(a2-3)Gal(b1-4)GlcNAc(b1-3)Gal(b1-4)GlcNAc(b1-2)Man(a1-3)[Neu5Gc(a2-3)Gal(b1-4)GlcNAc(b1-3)Gal(b1-4)GlcNAc(b1-2)Man(a1-6)]Man(b1-4)GlcNAc(b1-4)GlcNAc
# Procedure, shortened: as §1
# [13] = biological target: Neu5Gc(a2-6)Gal(b1-4)GlcNAc
# Procedure, shortened: as §1
binder,measurement,setting,value
SP16663B-bot-321-25-321 (Bacteroides ovatus) (protein) DDDDEVTMNSKFYLSTKVFPVDSYEASLSVILKDNSVVVNELQPNYRFVACATERLSKDVKITADSDDNLVSAYNKANDTEYNILPAENYSFTNKTVTIENGESVSGDSIKIELLNVGSLTTEGGYLLPVTISSIEGNNLDALSSNRGVVYLKIQNIHVNVESGQPAEGTLIADRSGWTVKVAPTTRGDAKNLIDGTNSDVARDGGAEYWLTVDIGKVQTLTGIRNKCYASSYSPTAVEVFTSSDGAKWKSIGAVTISKSGTQYIKFSKAVETRYLKYYVKQGPNTVSLTEFDLYAK,glycan array binding signal (z-score),[1],0.469
same,glycan array binding signal (z-score),[2],-0.146
same,glycan array binding signal (z-score),[3],-0.258
same,glycan array binding signal (z-score),[4],-0.406
same,glycan array binding signal (z-score),[5],0.583
same,glycan array binding signal (z-score),[6],-0.492
same,glycan array binding signal (z-score),[7],-0.34
same,glycan array binding signal (z-score),[8],-0.244
same,glycan array binding signal (z-score),[9],0.154
same,glycan array binding signal (z-score),[10],-0.878
same,glycan array binding signal (z-score),[11],0.033
same,glycan array binding signal (z-score),[12],-0.142
same,glycan array binding signal (z-score),[13],0.696
